Results published in PubChem BioAssay AID2606 (The Scripps Research Institute Molecular Screening Center, 2010).
About 160 (0.05%) of roughly 320,000 compounds were called active. Rule as the data show it: active = inhibition above about 38%; inactive = the rest. This excerpt belongs to a sample that is enriched for actives.

Target: Serine protease Rv3671c (Mycobacterium tuberculosis (strain ATCC 25618 / H37Rv)) (UniProt P9WHR9)
Assay: inhibition of M. tuberculosis membrane protease Rv3671c – biochemical, fluorescence polarization, M. tuberculosis H37Rv, primary screen (AID 2606);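 also: extracellular domain of Rv3671c used as enzyme; 0% = enzyme with DMSO and 100% = no enzyme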
Settings: at 5.96 µM; stronger effect = higher value

Serine protease Rv3671c (Mycobacterium tuberculosis (strain ATCC 25618 / H37Rv)), sequence (P9WHR9 whole entry, looked up, the tested form may be a part): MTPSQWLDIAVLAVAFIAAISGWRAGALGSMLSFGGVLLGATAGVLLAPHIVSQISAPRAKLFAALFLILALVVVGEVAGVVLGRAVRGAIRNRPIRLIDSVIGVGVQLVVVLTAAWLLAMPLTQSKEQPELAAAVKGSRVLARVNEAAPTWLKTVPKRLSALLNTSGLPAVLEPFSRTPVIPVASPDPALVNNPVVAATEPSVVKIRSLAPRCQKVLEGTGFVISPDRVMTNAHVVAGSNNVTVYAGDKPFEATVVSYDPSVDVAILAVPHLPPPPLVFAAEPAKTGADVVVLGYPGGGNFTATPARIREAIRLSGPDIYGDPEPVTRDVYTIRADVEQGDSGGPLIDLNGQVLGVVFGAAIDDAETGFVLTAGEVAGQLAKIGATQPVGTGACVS

Structure (SMILES)	inhibition
Cc1cc(O)ccc1NC1=CC(=O)CC(C)(C)C1	-4.53% (inactive)
CCNc1nc(N)nc(Oc2ccc(OCC)nn2)n1	1.15% (inactive)
O=C(Nc1nnc(Cc2ccc(Cl)cc2)s1)c1ccncc1	7.51% (inactive)
COCCn1c(N)c(NCc2ccccc2)c(=O)[nH]c1=O	-10.5% (inactive)
O=C(NCc1ccccc1)C1=C[C@@H](c2ccccc2)C[C@@H](OCCCCO)O1	-9.25% (inactive)
N#C/C=C\Oc1ccc(Cl)cc1N	-2.18% (inactive)
COc1cccc(/C=C2\SC(=N)N(c3ccc(F)cc3)C2=O)c1	7.8% (inactive)
CC(C)n1c(O)c(N=Nc2ccccn2)c2ccccc21	3.27% (inactive)
COc1ccc(NC(=O)C(C)SCc2ccccc2)cc1 (stereo not given)	0.17% (inactive)
CCOc1ccc(/C=C(/NC(=O)c2ccccc2)C(=O)NCCC(=O)O)cc1	-7.39% (inactive)
Cc1nc2nc[nH]n2c(=O)c1NC(=O)c1cccc(OCC(C)C)c1	2.66% (inactive)
Fc1ccccc1CCNc1nnnn1-c1ccccc1	-6.29% (inactive)
CC(c1nnc(SCC(=O)Nc2sccc2C#N)n1-c1ccc(Cl)cc1)N(C)C (stereo not given)	3.82% (inactive)
Cc1ccc(S(=O)(=O)NC(=O)COc2ccccc2C)cc1	7.88% (inactive)
CN=C1C=C/C(=N/N=c2\ccn(O)cc2C)C=C1C	-17.4% (inactive)
Cc1ccc(-c2ccnc3nc(Sc4ncc(C(F)(F)F)cc4Cl)nn23)cc1	-7.05% (inactive)
Cc1c(Br)c([N+](=O)[O-])nn1CC(=O)Nc1sc2c(c1C(=O)OC(C)C)CCC(C)C2 (stereo not given)	-2.96% (inactive)
C=C1C2C[C@H](O)C(C)(C)[C@@]2(O)[C@H](O)C[C@]23C[C@@](C)(O)[C@H](CC[C@H]12)[C@H]3O (stereo not given in full)	8.16% (inactive)
O=C1c2ccccc2C(=O)N1CCc1nn[nH]n1	-7.39% (inactive)
C=CCn1c(-c2ccc(Cl)cc2)ccc(C#N)c1=O	-12.4% (inactive)
CCN(C(=O)Cc1c(C(=O)O)n(CC)c2ccccc12)c1ccccc1C	4.47% (inactive)
O=c1[nH]c2ccccc2n2c(-c3ccccc3)nnc12	-13% (inactive)
CC(C)n1c(-c2ccncc2)n[nH]c1=S	-6.36% (inactive)

Structure (SMILES)	inhibition
CCN(CC)c1ccc(C2C3CCCCC3(O)CCN2CC(=O)Nc2ccccc2)cc1 (stereo not given)	5.48% (inactive)
O=C(NCCN1CCOC1=O)C1CCC(=O)N(CCc2ccc(Cl)cc2)C1 (stereo not given)	-0.05% (inactive)
CS(=O)(=O)c1ccccc1C(=O)Nc1ccc2sccc2c1	-4.05% (inactive)
O=C(Nc1cc(S(=O)(=O)Nc2ccc(Cl)cc2)ccc1O)c1ccc(F)cc1F	-20% (inactive)
COP1(=O)C[C@@H](O)[C@@H](O)[C@@H](COCc2ccccc2)O1 (stereo not given in full)	-2.74% (inactive)
CC(C)(C)NS(=O)(=O)NC(=O)C1=C(N2CCCC2)COC1=O	-1.86% (inactive)
Cn1cnc(S(=O)(=O)Nc2ccc3c(c2)OCCO3)c1	-5.54% (inactive)
CCCCn1c(N)c(N(CCOC)C(=O)c2cccc(S(=O)(=O)N(C)c3ccccc3)c2)c(=O)[nH]c1=O	3.05% (inactive)
CC(C)C(=O)N1CCN(CCN=CC2=C(O)CC(c3ccco3)CC2=O)CC1 (stereo not given)	-4.57% (inactive)
NNC(=O)c1cnn(-c2ccccc2)c1C(F)(F)F	2.2% (inactive)
CCc1cccc2c(C=C(C#N)C#N)cn(CC(=O)N3CCCCC3)c12	-5.84% (inactive)
COc1ccc(NC(=O)c2cc([N+](=O)[O-])ccc2NC(=O)CNC2CCCCC2C)c(OC)c1 (stereo not given)	-11.9% (inactive)
Cc1ccn2c(=O)c(NC(=O)c3cccc4ccccc34)c(C)nc2c1	-5.92% (inactive)
COc1cccc(CNc2ncc(-c3ccccc3)n2C)c1	-4.35% (inactive)
O=C1CN(C(=O)COc2c(Cl)cccc2Cl)c2ccccc2N1	0.62% (inactive)
Nc1nc(-c2sc3nc4c(cc3c2N)CCCC4)nc(N2CCOCC2)n1	-3.34% (inactive)
CC1CCC(CN2CCN=C2N(C)C)CC1 (stereo not given)	-3.89% (inactive)
CCOc1ccc(S(=O)(=O)N2CCC(c3ccccc3)CC2)cc1C(=O)O	2.59% (inactive)
O=C1NC[C@@H](Cc2ccc(O)cc2)N(CCc2cccc(F)c2)C1=O	5.74% (inactive)
O=C(COC(=O)c1cc(=O)[nH]c2ccccc12)Nc1nc(-c2cccc(Br)c2)cs1	-76% (inactive)
COCCN(Cc1nc(-c2ccc(C(F)(F)F)cc2)no1)C(C)C	-6.51% (inactive)
CCc1cccc(NC(=O)CCCN2C(=O)C(c3ccccc3)Oc3cccnc32)c1 (stereo not given)	-9.9% (inactive)
